± gives the standard deviation of the averaged measurements. Over roughly 2,000 compounds, “relative cell viability vs DMSO, compound alone” has its median near 1.1; the lowest 2% begin near 0.29. Only a selection was taken, and the lowest values are over-represented in it overall.

In this test the test system is TE10. Nature of the test: relative cell viability vs DMSO, compound alone (fraction); TE10 is an esophageal squamous carcinoma line; higher = less cytotoxic. The note with it: 2 µM; 48 h. The procedure:
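TE10 ESCC cells (1,000/well, 384-well plates) were treated with Selleck bioactive library compounds at 2 uM alone for 48 h. Viability was read by CellTiter-Glo and expressed relative to DMSO wells. Two technical replicates (A, B).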
The compound `O=C(O)c1ccccc1` [Benzoic Acid] returned a relative cell viability of 1.09 ± 0.0064.

`O=C(O)CCNC(=O)c1ccccc1` [Betamipron] returned a relative cell viability of 1.08 ± 0.022.

In turn, `CN(NC(=O)CC(=O)NN(C)C(=S)c1ccccc1)C(=S)c1ccccc1` [Elesclomol (STA-4783)] registered a relative cell viability of 0.181 ± 0.013.

As to `CC1(C)O[C@@H]2[C@@H](CO[C@@]3(COS(N)(=O)=O)OC(C)(C)O[C@@H]23)O1` [Topiramate], the relative cell viability was 1.29 ± 0.052.

The compound `C[C@@H]1CN(CC(=O)Nc2ccc3c(c2)Cc2cccc(-c4cc(=O)cc(N5CCOCC5)o4)c2S3)C[C@H](C)O1` registered a relative cell viability of 1.17 ± 0.021.

The compound `Cc1cc(C)cc(NC(=O)Cc2ccc(OC(C)(C)C(=O)O)cc2)c1` [Efaproxiral Sodium] showed a relative cell viability of 1.11 ± 0.012.

As for `O=C(Nc1ccccc1)c1ccccc1O` [Salicylanilide], the relative cell viability worked out at 1.07 ± 0.059.

In turn, `O=C(Nc1cc(C(F)(F)F)cc(C(F)(F)F)c1)c1cc(Cl)ccc1O` yielded a relative cell viability of 0.18 ± 0.0024.

`CC(ONC(=O)c1cc(C(F)(F)F)cc(C(F)(F)F)c1)C(=O)Nc1ccc(Cl)cc1` (configuration not stated) gave a relative cell viability of 1.07 ± 0.024.

Regarding `C=CC(=O)Nc1cccc(Oc2nc(Nc3ccc(N4CCN(C)CC4)cc3)ncc2Cl)c1`, the relative cell viability worked out at 0.758 ± 0.011.

`C[C@H]1O[C@@H](O[C@H]2[C@@H](O)C[C@H](O[C@H]3[C@@H](O)C[C@H](O[C@H]4CC[C@@]5(C)[C@H](CC[C@@H]6[C@@H]5C[C@@H](O)[C@]5(C)[C@@H](C7=CC(=O)OC7)CC[C@]65O)C4)O[C@@H]3C)O[C@@H]2C)C[C@H](O)[C@@H]1O` [Digoxin] came in with a relative cell viability of 0.603 ± 0.013.

The compound `Nc1nc(=O)n([C@@H]2CS[C@H](CO)O2)cc1F` [Emtricitabine] returned a relative cell viability of 1.06 ± 0.076.

`CCn1c2ccccc2c2cc(Nc3ccnc(NCCCN4CCOCC4)n3)ccc21` had a relative cell viability of 1.2 ± 0.076.

Turning to `Cc1c(CN2CCN(C(=O)[C@H](C)O)CC2)sc2c(N3CCOCC3)nc(-c3cnc(N)nc3)nc12`, the relative cell viability is 0.317 ± 0.021.

In turn, `COc1ccc(-c2nc(N3CCOCC3)c3sc(CN(C)c4ncc(C(=O)NO)cn4)cc3n2)cn1` displayed a relative cell viability of 0.0746 ± 0.0025.

Compound `CS(=O)(=O)N1CCN(Cc2cc3nc(-c4cccc5[nH]ncc45)nc(N4CCOCC4)c3s2)CC1` displayed a relative cell viability of 0.483 ± 0.0077.

The compound `C[C@@H](Oc1ccc2[nH]nc(/C=C/c3cnn(CCO)c3)c2c1)c1c(Cl)cncc1Cl` returned a relative cell viability of 0.712 ± 0.01.

For `Cc1nc(Nc2n[nH]c3c2CN(C(=O)N[C@H](CN(C)C)c2ccccc2)C3(C)C)c2sccc2n1`, the relative cell viability was 0.789 ± 0.037.

`COc1cccc2cc(-c3nc([C@H]4CC[C@H](C(=O)O)CC4)n4ncnc(N)c34)[nH]c12` had a relative cell viability of 0.667 ± 0.0089.

`Cc1cc(N2CCOCC2)ccc1Nc1nc(NC2CCCCC2)c2[nH]cnc2n1` registered a relative cell viability of 1.098 ± 0.0034.

`Cc1cccc(CC(=O)N2CCc3c2ccc(-c2cn(C)c4ncnc(N)c24)c3F)n1` gave a relative cell viability of 1.01 ± 0.047.

With `CCCCCCCCCCCCCCCC(=O)OCC(O)C1OC(=O)C(O)=C1O` [L-Ascorbyl 6-palmitate], the relative cell viability was found to be 1.14 ± 0.031.
